Screening results (PubChem)
Cruzain Triton = qHTS Assay for Promiscuous and Specific Inhibitors of Cruzain (with detergent); purified cruzain, Z-FR-AMC fluorescence, 0.01% Triton; actives 0.43% (n = 200,000); AID 1478, 2009; Potency, µM, usual class: inhibitors; further: nearly all actives have a fitted effect of over 40% in size
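Cysteine protease activity tested under reducing, mildly acidic conditions (100 mM sodium acetate pH 5.5, 5 mM DTT) plus 0.01% Triton X-100. Cruzain 1.5 nM; substrate Z-FR-AMC 2 uM; 15 min compound preincubation at room temperature.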
Cruzain inh noDet = qHTS Assay for Promiscuous and Specific Inhibitors of Cruzain (without detergent); Cruzipain (Trypanosoma cruzi), P25779; purified cruzain, Z-FR-AMC fluorescence, no detergent; Potency, µM, actives largely listed as inhibitors; actives 2.3% (n = 200,000); AID 1476, 2009; further: nearly all actives have a fitted effect of over 40% in size
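Purified cruzain at 1.5 nM, pre-incubated 15 min with compound at room temperature in 100 mM sodium acetate pH 5.5, 5 mM DTT, 0.00005% Triton X-100. Reaction started with 2 uM Z-FR-AMC; AMC fluorescence increase over 60 s gives rate.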
Papain inh = qHTS Assay for Inhibitors of Papain: Counterscreen for Cruzain Assay. shares compounds with Cruzain Triton. purified papain, Z-FR-AMC fluorescence cleavage. Potency, µM, hits mostly inhibitors. actives 41% (n = 410); further: nearly all actives have a fitted effect of over 35% in size
Target sequence (P00784 whole entry, looked up): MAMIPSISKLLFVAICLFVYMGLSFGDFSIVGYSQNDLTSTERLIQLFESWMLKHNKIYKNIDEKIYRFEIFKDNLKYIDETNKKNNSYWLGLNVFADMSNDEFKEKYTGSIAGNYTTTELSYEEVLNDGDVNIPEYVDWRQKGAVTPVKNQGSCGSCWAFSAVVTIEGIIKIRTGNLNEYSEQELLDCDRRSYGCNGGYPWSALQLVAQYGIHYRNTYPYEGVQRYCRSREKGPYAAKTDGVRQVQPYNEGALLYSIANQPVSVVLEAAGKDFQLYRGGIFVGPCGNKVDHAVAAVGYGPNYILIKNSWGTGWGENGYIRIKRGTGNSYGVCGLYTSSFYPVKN
Large screens that a line does not name were inactive (follow-up assays come after a bar, where shown); ! = a repeat was not active. Only some compounds are listed: those with a hit (about 2.4% of all), similar ones and a draw of the others. The call rests on the fitted dose curve; in most records, active means well fitted curve in the direction sought with a large enough effect; inconclusive means small, poorly fitted or top-dose-only effect, or another doubt; inactive means no such curve, though single readings can be large; an effect the other way counts as inactive or inconclusive.

O=c1c2ccccc2sc2nc(C3CCCCC3)n(Cc3ccco3)c(=O)c12	Cruzain Triton 16µM | Papain inh inactive
Nc1nc(N)c(Cn2ccnc2)c(=O)[nH]1	none
COc1ccc(CCNC(=O)c2oc(=O)c3ccccc3c2-c2ccccc2)cc1OC	none
CCOC(=O)c1cccc(NC(=O)Nc2c(C)n(C)n(-c3ccccc3)c2=O)c1	none
CN1CCN(c2ccc(NC(=O)CSc3ccccc3)cc2F)CC1	none
Cc1ccc(CNC(=O)c2cc3c(s2)-c2ccccc2SC3)cc1	Cruzain inh noDet inconclusive
O=c1[nH]c(SCc2nc3c(cnn3-c3ccccc3)c(=O)[nH]2)nc2ccccc12	none
Cc1ccn2c(Nc3c(C)cccc3C)c(-c3ccc(Cl)s3)nc2c1	Cruzain inh noDet 10µM
COc1ccc(N2CCN(C(CNC(=O)C(=O)NCCCN(C)C)c3cccnc3)CC2)cc1 (stereo not given)	none
COC(=O)CS(=O)(=O)c1nnc([C@H](Cc2ccccc2)NC(=O)OC(C)(C)C)o1	Cruzain Triton 7.1µM, Cruzain inh noDet 10µM | Papain inh 5.6µM
CCc1nn(CC(=O)NC(C)c2ccccc2)c(=O)c2cc3sccc3n12 (stereo not given)	none
O=C(CSc1ncc2c(n1)-c1cc(Cl)ccc1N(Cc1ccccc1)S2(=O)=O)NCCc1ccccc1	none
Cn1c(SCC(=O)Nc2cccc(Br)c2)nnc1-c1cc2ccccc2o1	Cruzain inh noDet 13µM
COc1ccccc1N1CCN(C(=O)c2cnn(-c3ccc(F)cc3F)c2C2CCNCC2)CC1	none
CN(c1ccccc1)c1ncnc2c1cnn2C	none
CC1Cc2ccccc2N1Cc1cc(=O)n2ccsc2n1 (stereo not given)	Cruzain inh noDet inconclusive
COc1ccc(C(=O)O[C@H]2CC[C@@]3(C)[C@H]4CC[C@H]5[C@]3(C[C@]3(O)[C@H]6CN7C[C@H](C)CC[C@H]7[C@](C)(O)[C@]6(O)[C@H](O)C[C@]53O)O[C@]24O)cc1OC	none
Nc1ccc2c(c1)C(=O)C(=O)c1ccccc1-2	Cruzain Triton 22µM, Cruzain inh noDet inconclusive | Papain inh 16µM
Cc1cccc(N2CCN(C(=O)c3ccc(Cl)c(S(=O)(=O)N4CCc5ccccc5C4)c3)CC2)c1C	Cruzain inh noDet 10µM
C=CCn1c(SCC(=O)Nc2ccccc2)nc2scc(-c3cccs3)c2c1=O	Cruzain inh noDet 25µM
COc1ccc(-c2nc3scc(CCNS(=O)(=O)c4ccc(F)cc4F)n3n2)cc1OC	none
COc1ccc(NS(=O)(=O)c2cc(NC(=O)/C=C/c3ccccc3OC)ccc2N2CCCCC2)cc1	Cruzain inh noDet 3.2µM | Papain inh inactive
CCCCCCC(=O)Nc1nc(C)c(-c2csc(Nc3ccc(Cl)cc3)n2)s1	Cruzain inh noDet inconclusive
CCOc1ccccc1NC(=O)Cn1c(=O)n(-c2ccccc2)c(=O)c2c1c1cc(C)ccc1n2C	none
COc1ccc2[nH]c(=O)c(NC(N)=S)nc2c1	Cruzain Triton 2.2µM, Cruzain inh noDet 1.3µM | Papain inh inactive
C[C@@]12CC[C@H]3[C@@H](CC[C@H]4C[C@@H](O)CC[C@]43C)[C@H]1CC[C@@H]2C(=O)C[C@H](O)C(F)(F)F	none
O=S(=O)(c1ccccc1)c1nc(-c2cccc(Cl)c2)oc1NCc1ccccc1	none
C=C(C)CN=C1SC(C(=O)Nc2sc3c(c2C(=O)OC)CCC3)C(N)=C1C(N)=O (stereo not given)	none
COc1ccc(/C=N/NC(=O)c2[nH]c3ccc(Br)cc3c2-c2ccccc2)cc1	Cruzain inh noDet inconclusive
COC(=O)c1ccccc1NC(=O)c1ccc2c(c1)CCN2S(=O)(=O)c1ccc(Cl)cc1	none
CC1(C)CC(=O)c2cc(C(=O)Nc3ccc(Br)cc3)c(=O)n(-c3ccc(Cl)cc3)c2C1	none
CCOC(=O)c1cc2c(=O)n3ccccc3nc2n(Cc2ccco2)c1=NC(=O)c1cccnc1	Cruzain Triton 16µM | Papain inh inactive
O=C(c1ccccc1)c1nn(-c2ccccc2)c2nnc(Cc3ccccc3)c(=O)n12	Cruzain inh noDet 25.1µM
CC1CN(C(=O)Nc2ccc(C(=O)NCCc3ccc(Cl)cc3)cc2)c2ccccc2S1 (stereo not given)	none
Cc1ccc(C2CCN(C(=O)c3cnn(-c4ccc(C)c(C)c4)c3C3CCN(C(=O)OC(C)(C)C)CC3)C2)cc1 (stereo not given)	none
COCCCNC(=O)Cn1nc(N2CCN(c3ccccc3)CC2)ccc1=O	none
CN(C)S(=O)(=O)N(CC(=O)NCCSCc1cccc(Cl)c1)c1ccccc1	none
